Among all 16,000 compounds or so, about 4,000 (25%) were called active. Inconclusive results (about 26%) are left out. Not all results are given here. Values without a mark were called inactive. Calls come from the whole dose curve; as a rule, active = well fitted curve in the direction sought with a large enough effect; inconclusive = small, poorly fitted or top-dose-only effect, or effect the other way; inactive = no such curve, though single readings can be large or run the other way.
target: Cytochrome P450 2C9 (Homo sapiens) (UniProt P11712); experiment: Cytochrome panel assay with activity outcomes; settings: recombinant CYP, pro-luciferin dealkylation, luminescence, p450-cyp2c9; series mostly up to 57.1 µM; activity, negative = inhibition: at the top concentration
Sequence (P11712 whole entry, looked up): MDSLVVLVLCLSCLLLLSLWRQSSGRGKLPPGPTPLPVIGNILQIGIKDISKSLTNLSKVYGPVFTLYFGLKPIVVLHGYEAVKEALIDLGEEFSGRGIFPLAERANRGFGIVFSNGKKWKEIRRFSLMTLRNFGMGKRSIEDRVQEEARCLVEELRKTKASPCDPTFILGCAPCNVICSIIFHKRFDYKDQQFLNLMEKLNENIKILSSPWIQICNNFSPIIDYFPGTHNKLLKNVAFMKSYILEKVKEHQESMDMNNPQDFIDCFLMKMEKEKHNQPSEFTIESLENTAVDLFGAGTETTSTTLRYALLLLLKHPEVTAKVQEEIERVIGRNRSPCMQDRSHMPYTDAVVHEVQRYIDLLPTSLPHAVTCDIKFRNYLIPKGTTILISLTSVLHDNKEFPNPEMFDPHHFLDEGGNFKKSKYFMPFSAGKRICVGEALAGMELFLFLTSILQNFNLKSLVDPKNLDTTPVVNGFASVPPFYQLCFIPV
% is set by controls: 0 for no effect and ±100 for the full control effect.

SMILES	activity, negative = inhibition	AC50
COc1ccc(-c2cc(C(F)(F)F)nc(NC3CCCC3)n2)cc1OC		7.94 µM (active)
Nc1nc(Sc2ccc([N+](=O)[O-])c3nonc23)c2[nH]cnc2n1		3.16 µM (active)
CC(C)Cn1c(SCc2nc3ccccc3c(=O)[nH]2)nc2ccccc2c1=O		2 µM (active)
COc1ccc(OC)c(C(=O)CSc2nnc(Cc3cccs3)n2CCc2ccccc2)c1		1.58 µM (active)
CC(C)CC(=O)N1CCC(O)(CS(=O)(=O)Cc2ccc(Cl)cc2)CC1	-24.6%	
CC(C)[C@](N)(C(=O)O)c1ccccc1	-6.77% [at 11.4 µM]	
Cc1nn(C(=O)c2ccco2)c(C)c1Sc1ccc(Br)cc1		3.98 µM (active)
c1ccc(NCCSc2nc3ccccc3s2)cc1	-12.4% [at 11.4 µM]	
Cc1ccc(S(=O)(=O)N[C@H]2COC(=O)C/C=C\[C@H](C)[C@@H](NS(=O)(=O)c3ccc(C)cc3)COC(=O)C/C=C\[C@@H]2C)cc1	-6.21% [at 11.4 µM]	
Cc1ccccc1OCC(=O)OC1CCN(C)CC1	-10.2%	
CO[C@@H]1COC(=O)CCC[C@@H](C)[C@H](OC)COC(=O)[C@H](Cc2ccccc2)NC(=O)C/C=C\[C@H]1C	-2.4% [at 11.4 µM]	
Cc1sc(NC(=O)C2C3CCC(O3)C2C(=O)O)c(C(=O)OC(C)C)c1-c1ccc(Cl)cc1 (configuration not stated)		14.1 µM (active)
COc1ccc(C(=O)N2CCC[C@@]3(CCN(Cc4cc(C(F)(F)F)cc(C(F)(F)F)c4)C3)C2)cc1	9.5%	
Cc1cccc(NC(=O)NNC(=O)c2cc(-c3ccccc3Cl)nc3ccccc23)c1		1.58 µM (active)
C=C(CC)C(=O)c1ccc(OCC(=O)O)c(Cl)c1Cl		0.631 µM (active)
COC(=O)C(Cc1ccc(OC(=O)c2ccc(C(F)(F)F)cc2)cc1)N1Cc2ccccc2C1=O (configuration not stated)		8.91 µM (active)
[N-]=[N+]=NC[C@@H]1O[C@@H](n2cnc3c(N)ncnc32)[C@@H]2O[C@@H]21	2.07% [at 11.4 µM]	
Cc1ccc(-n2c(C)cc(/C=C(\C#N)C(=O)NCC3CCCO3)c2C)cc1 (configuration not stated)		17.8 µM (active)
COc1ccc(/C=C/C(=O)NCc2cn(C)nc2C)cc1COc1ccc(Br)cc1		12.6 µM (active)
Cc1cc(C2CCCCC2)n(O)c(=O)c1	-14.9% [at 25.6 µM]	
Cc1ccccc1CS(=O)(=O)Cc1ccc(C(=O)NCc2cccnc2)o1		5.01 µM (active)
O=c1cc(N2CCCCC2)c(-c2ccccc2)nn1Cc1ccccc1Cl		20 µM (active)
Cc1cc(C(C)(C)C)c(OCCCN2CCOCC2)c(C(C)(C)C)c1	-0.273% [at 11.4 µM]	
CCOC(=O)N/N=C1/C[C@@H](O)[C@@H](O)[C@@H]2[C@@H]3C(=O)N(c4cccc(Oc5ccccc5)c4)C(=O)[C@H]3CC[C@H]12	7.2% [at 11.4 µM]	
CC(C)NC(=O)CC(=O)N/N=C/c1ccc(F)cc1		inactive

SMILES	activity, negative = inhibition	AC50
N[C@@H](C(=O)O)c1ccc(C(=O)O)c(O)c1	-29%	
C=CCNCCCCOc1c(Cl)cc(C)cc1Br	28.8%	
COc1ccc(COC(=O)N/N=C2/C[C@@H](O)[C@@H](O)[C@@H]3[C@H]4C(=O)N(c5ccc(F)cc5F)C(=O)[C@@H]4CC[C@@H]23)cc1	-15.8% [at 11.4 µM]	
Cc1noc(C)c1-c1cc(NCc2cccs2)ncn1	17.3% [at 2.29 µM]	
Nc1c(S(=O)(=O)O)cc(Nc2cccc(S(N)(=O)=O)c2)c2c1C(=O)c1ccccc1C2=O		3.16 µM (active)
COc1cccc(-c2nnc3n2N=C(C(C)(C)C)CS3)c1		17.8 µM (active)
COc1ccc(-n2c(=O)c(-c3cn(C)c4ccccc34)nc3cnc(OC)nc32)cc1	-6.46%	
Brc1ccc(-c2nnc(-c3cccc(Br)c3)o2)cc1	-6.6%	
COc1ccc(C2=NC(C(F)(F)F)(C(F)(F)F)c3c(n(C)c(=O)n(C)c3=O)N2)cc1		8.91 µM (active)
CC(=O)NCCNc1nc(-c2cccc(NS(C)(=O)=O)c2)nc2ccccc12	-9.35% [at 2.29 µM]	
O=C1CCc2cc(OCCCCc3nnnn3C3CCCCC3)ccc2N1		inactive
Cc1ccc(-c2cc(-c3nnc(SCC(=O)NC(C)C(C)C)n3N)c3ccccc3n2)cc1 (configuration not stated)		1.12 µM (active)
COc1ccc(-c2cc(C(F)(F)F)n3nc(C(=O)NCc4ccco4)c(Cl)c3n2)cc1		0.398 µM (active)
COc1ccc(S(=O)(=O)NNC(=O)C2Cc3c(ccc4ccccc34)O2)cc1 (configuration not stated)		7.94 µM (active)
CCOc1ccc(C2C(C(=O)O)c3ccccc3C(=O)N2CCN2CCOCC2)cc1 (configuration not stated)	7.76%	
Cc1ccc(C(=O)c2c[nH]c(C(=O)NCCCN3CCOCC3)c2)cc1	-2.52%	
Cc1cc(O)c(-c2cc(O)c(C)cc2O)cc1O		1.26 µM (active)
Cc1cc(CNC(=O)[C@@H]2C[C@H]2[C@@H](NP(=O)(c2ccccc2)c2ccccc2)c2ccccc2)nn1C	-1.27%	
Cc1cccc(NC(=S)Nc2ccc(Br)cc2)c1	-14.1%	
CCOC(=O)C1CN(S(=O)(=O)c2cccc(C(F)(F)F)c2)c2cc(CC(=O)OC)ccc2O1 (configuration not stated)		6.31 µM (active)
O=S(=O)(Nc1nc(-c2sccc2Cl)cs1)c1cc(Cl)ccc1Cl		0.631 µM (active)
CCc1c2c(nc3cccc(OC)c13)OC(CC)C2 (configuration not stated)	0.447%	
CC(=O)C[C@H](O)[C@@H](NC(=O)OC(C)(C)C)C(C)C	-4.41% [at 11.4 µM]	
O=C(O)c1cc(=O)cc(C(=O)O)[nH]1	-3.86%	
CN(C)Cc1ccccc1-c1cncnc1NC1CC1	8.78% [at 2.29 µM]	

SMILES	activity, negative = inhibition	AC50
COc1ccc(NC(=O)C23CC4CC(C2)CC(n2cnc(Br)n2)(C4)C3)c(C)c1	-24.1%	
O=C(c1cc(-c2ccncc2)nc2ccccc12)N1CCN(c2ccc(N3CCOCC3)nn2)CC1		1.26 µM (active)
OC[C@@H]1O[C@H](O)[C@@H](Cl)[C@H](O)[C@@H]1O	13.7%	
O=S(=O)(O)c1nc2ccccc2n1Cc1ccccc1		25.1 µM (active)
c1ccc(CSc2nnc3c4ccccc4c4ccccc4c3n2)cc1	-1.66% [at 11.4 µM]	
Cc1cc(Cl)ccc1OCC(=O)Nc1nc(N)nc(N)n1	23.6% [at 11.4 µM]	
COC(=O)C/C=C\[C@@H](C)[C@@H](/C=N\OC[C@@H](O)COCc1ccco1)NS(=O)(=O)c1ccc(C)cc1	-14.9% [at 11.4 µM]	
Cc1cc2c(nc1C)CCCCN2C[C@H](C)O/N=C\[C@@H](C)[C@H](OCc1ccccc1)C(C)C	-8.65% [at 11.4 µM]	
O=C1C(=O)N(c2cccc(Cl)c2)C(c2ccccc2[N+](=O)[O-])/C1=C(\O)c1ccccc1 (configuration not stated)		2 µM (active)
CCN(CC)C[C@@H](O)CN1CCCCc2nc(C)c(C)cc21	-1.31% [at 11.4 µM]	
Cn1c(=O)n(CCC(=O)O)c2ccccc21	23.1%	
COc1ccc2[nH]cc(CCNc3cc(-c4ccccc4C)ncn3)c2c1	-17.1% [at 2.29 µM]	
CCOC(=O)C1=C(c2ccccc2)N=c2s/c(=C\c3ccco3)c(=O)n2C1c1cccs1 (configuration not stated)		8.91 µM (active)
Cc1cc(=O)oc(C)c1C(=O)N1CCCCC1	1.7%	
Cc1ccc(S(=O)(=O)N(Cc2ccccc2)c2ccccc2C(=O)NCc2ccco2)cc1		0.0398 µM (active)
Cn1c(CNS(=O)(=O)c2ccc(Cl)cc2)n[nH]c1=S	-14.4%	
CNc1nc(-c2ccccc2CN(C)C)nc2ccccc12	4.11% [at 2.29 µM]	
O=S(=O)(N/N=C\c1cccn1-c1ccccc1)c1ccc2ccccc2c1	4.26%	
O=C(c1cnccn1)N1CCC2(CC1)CCN(c1ncccn1)CC2	4.53%	
COc1ccccc1CNc1ccnc(-c2cccc(C#N)c2)n1	-24.8% [at 2.29 µM]	
Cc1ccc(COc2coc(CO)cc2=O)cc1	-10.7%	
COCCNC(=O)c1onc(CSc2cccc(Cl)c2)c1C(=O)O		3.98 µM (active)
Cc1ccc(SCC(=O)Nc2cccc(NC(=O)c3ccco3)c2)cc1		4.47 µM (active)
Cc1cc(NC(=O)CSc2nc3ccsc3c(=O)n2Cc2ccccn2)n[nH]1		28.2 µM (active)
O=C(c1ccccc1)[C@@H]1O[C@H]1c1ccc(-c2ccccc2)cc1		12.6 µM (active)

SMILES	activity, negative = inhibition	AC50
NC([N-]/N=C/c1ccccn1)=[S]=[Fe].O=S(=O)(O)O	-29.5% [at 11.4 µM]	
CC(=O)N1c2ccc(S(=O)(=O)CCC(=O)O)cc2CC1C (configuration not stated)	-18%	
COc1cccc(Nc2nc(-c3ccc(O)cc3)cs2)c1		3.98 µM (active)
Cc1noc(NC(=O)Nc2ccccc2F)c1C#N	-5.47% [at 11.4 µM]	
CCOCC(=O)Nc1cc(C(=O)Nc2cccc(C)c2C)ccc1Cl	9.34%	
O=S(=O)(N/N=C\c1cn(-c2ccccc2)nc1-c1ccccc1)c1ccccc1		4.47 µM (active)
COc1ccc(OC)c(C2C(C(=O)Nc3nc4ccccc4s3)=C(C)NC3=C2C(=O)CCC3)c1 (configuration not stated)		0.631 µM (active)
COC(=O)C(NC(=O)c1ccccc1)=C1C=C(C)OC(C)=C1	-8.95%	
COc1ccc(NC(=O)N2CC[C@@]3(CCCN(C(=O)c4cc(C(F)(F)F)cc(C(F)(F)F)c4)C3)C2)cc1	-2.5%	
CO[C@@H]1/C=C\CC(=O)N[C@@H](C)C(=O)OC[C@H](NS(=O)(=O)c2ccc(C)cc2)[C@H](C)/C=C\CC(=O)OC[C@H]1C	14.6% [at 11.4 µM]	
Cc1ccc(C(=O)c2ccc(CC(=O)O)n2C)cc1	16.9% [at 25.6 µM]	
CCc1ccc(N(C(=O)c2ccoc2C)C(C(=O)NC2CCCC2)c2ccc(OC)cc2)cc1 (configuration not stated)		28.2 µM (active)
COCCNc1ncnc2ccc(-c3ccccc3OC)cc12	16.9% [at 2.29 µM]	
CCn1c(SCC(=O)OC)nnc1C1CCCCC1	3.81%	
COc1ccc(CNC(C)(C)C)cc1Cl	0.0327%	
CN(C)c1ccc(-c2nc(NCCN3CCOCC3)c3ccccc3n2)cc1	10.3% [at 2.29 µM]	
O=C(O)c1cccc(OCCO)c1	-19% [at 11.4 µM]	
O=C(N/N=C1/C[C@@H](O)[C@@H](O)[C@@H]2[C@@H]3C(=O)N(Cc4ccccc4)C(=O)[C@H]3CC[C@H]12)OCc1ccccc1	4.61% [at 11.4 µM]	
CCOC(=O)c1cnc2c(cnn2CC)c1NN=C(C)C	-17.8%	
NC(N)=NC(N)=Nc1cccc(Cl)c1	4.42%	
c1cn(-c2ccnc(-c3ccc4c(c3)OCO4)n2)cn1	4.3% [at 2.29 µM]	
CCc1ccccc1OC[C@@H](O)CN[C@H]1CCCc2ccccc21	18.2%	
